Results taken from PubChem BioAssay.
The source made the active and inactive calls.

How the values were obtained:
[1] = small molecules captured by biotinylated probe aFSTL3 – biochemical, small-molecule microarray, fluorescence 635/667, stem cell growth factor project, primary screen (AID 1064); settings: higher = more signal;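 note: measures binding of the biotinylated anti-FSTL3 antibody to printed compounds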
[2] = binders from COS7 lysate, DM2A8 probe, primary screen, torsin A project, cell lysate, small-molecule microarray, fluorescence 635/667 (AID 1065); settings: higher = more signal, COS7 lysate expressing mutant human TOR1A
[3] = small molecules captured by biotinylated probe aFGF2 – biochemical, small-molecule microarray, fluorescence 635/667, stem cell growth factor project, primary screen (AID 1067); settings: higher = more signal;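 note: measures binding of biotinylated aFGF2 protein to printed compounds on slides; z-score merges feature fluorescence and signal-to-noise across triplicate slides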
[4] = small molecules captured by biotinylated probe aFGF10 – biochemical, small-molecule microarray, fluorescence 635/667, stem cell growth factor project, primary screen (AID 1071); settings: higher = more signal;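 note: score merges 667 nm spot intensity and signal to noise from triplicate slides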
[5] = target: Neurogenic locus notch homolog protein 2 (Homo sapiens) (UniProt Q04721); assay: small molecules binding Notch2 protein – biochemical, small-molecule microarray, 635 nm fluorescence, stem cell growth factors, primary screen (AID 1073); settings: higher = more signal
Neurogenic locus notch homolog protein 2 (Homo sapiens), sequence (Q04721 whole entry, looked up, canonical isoform): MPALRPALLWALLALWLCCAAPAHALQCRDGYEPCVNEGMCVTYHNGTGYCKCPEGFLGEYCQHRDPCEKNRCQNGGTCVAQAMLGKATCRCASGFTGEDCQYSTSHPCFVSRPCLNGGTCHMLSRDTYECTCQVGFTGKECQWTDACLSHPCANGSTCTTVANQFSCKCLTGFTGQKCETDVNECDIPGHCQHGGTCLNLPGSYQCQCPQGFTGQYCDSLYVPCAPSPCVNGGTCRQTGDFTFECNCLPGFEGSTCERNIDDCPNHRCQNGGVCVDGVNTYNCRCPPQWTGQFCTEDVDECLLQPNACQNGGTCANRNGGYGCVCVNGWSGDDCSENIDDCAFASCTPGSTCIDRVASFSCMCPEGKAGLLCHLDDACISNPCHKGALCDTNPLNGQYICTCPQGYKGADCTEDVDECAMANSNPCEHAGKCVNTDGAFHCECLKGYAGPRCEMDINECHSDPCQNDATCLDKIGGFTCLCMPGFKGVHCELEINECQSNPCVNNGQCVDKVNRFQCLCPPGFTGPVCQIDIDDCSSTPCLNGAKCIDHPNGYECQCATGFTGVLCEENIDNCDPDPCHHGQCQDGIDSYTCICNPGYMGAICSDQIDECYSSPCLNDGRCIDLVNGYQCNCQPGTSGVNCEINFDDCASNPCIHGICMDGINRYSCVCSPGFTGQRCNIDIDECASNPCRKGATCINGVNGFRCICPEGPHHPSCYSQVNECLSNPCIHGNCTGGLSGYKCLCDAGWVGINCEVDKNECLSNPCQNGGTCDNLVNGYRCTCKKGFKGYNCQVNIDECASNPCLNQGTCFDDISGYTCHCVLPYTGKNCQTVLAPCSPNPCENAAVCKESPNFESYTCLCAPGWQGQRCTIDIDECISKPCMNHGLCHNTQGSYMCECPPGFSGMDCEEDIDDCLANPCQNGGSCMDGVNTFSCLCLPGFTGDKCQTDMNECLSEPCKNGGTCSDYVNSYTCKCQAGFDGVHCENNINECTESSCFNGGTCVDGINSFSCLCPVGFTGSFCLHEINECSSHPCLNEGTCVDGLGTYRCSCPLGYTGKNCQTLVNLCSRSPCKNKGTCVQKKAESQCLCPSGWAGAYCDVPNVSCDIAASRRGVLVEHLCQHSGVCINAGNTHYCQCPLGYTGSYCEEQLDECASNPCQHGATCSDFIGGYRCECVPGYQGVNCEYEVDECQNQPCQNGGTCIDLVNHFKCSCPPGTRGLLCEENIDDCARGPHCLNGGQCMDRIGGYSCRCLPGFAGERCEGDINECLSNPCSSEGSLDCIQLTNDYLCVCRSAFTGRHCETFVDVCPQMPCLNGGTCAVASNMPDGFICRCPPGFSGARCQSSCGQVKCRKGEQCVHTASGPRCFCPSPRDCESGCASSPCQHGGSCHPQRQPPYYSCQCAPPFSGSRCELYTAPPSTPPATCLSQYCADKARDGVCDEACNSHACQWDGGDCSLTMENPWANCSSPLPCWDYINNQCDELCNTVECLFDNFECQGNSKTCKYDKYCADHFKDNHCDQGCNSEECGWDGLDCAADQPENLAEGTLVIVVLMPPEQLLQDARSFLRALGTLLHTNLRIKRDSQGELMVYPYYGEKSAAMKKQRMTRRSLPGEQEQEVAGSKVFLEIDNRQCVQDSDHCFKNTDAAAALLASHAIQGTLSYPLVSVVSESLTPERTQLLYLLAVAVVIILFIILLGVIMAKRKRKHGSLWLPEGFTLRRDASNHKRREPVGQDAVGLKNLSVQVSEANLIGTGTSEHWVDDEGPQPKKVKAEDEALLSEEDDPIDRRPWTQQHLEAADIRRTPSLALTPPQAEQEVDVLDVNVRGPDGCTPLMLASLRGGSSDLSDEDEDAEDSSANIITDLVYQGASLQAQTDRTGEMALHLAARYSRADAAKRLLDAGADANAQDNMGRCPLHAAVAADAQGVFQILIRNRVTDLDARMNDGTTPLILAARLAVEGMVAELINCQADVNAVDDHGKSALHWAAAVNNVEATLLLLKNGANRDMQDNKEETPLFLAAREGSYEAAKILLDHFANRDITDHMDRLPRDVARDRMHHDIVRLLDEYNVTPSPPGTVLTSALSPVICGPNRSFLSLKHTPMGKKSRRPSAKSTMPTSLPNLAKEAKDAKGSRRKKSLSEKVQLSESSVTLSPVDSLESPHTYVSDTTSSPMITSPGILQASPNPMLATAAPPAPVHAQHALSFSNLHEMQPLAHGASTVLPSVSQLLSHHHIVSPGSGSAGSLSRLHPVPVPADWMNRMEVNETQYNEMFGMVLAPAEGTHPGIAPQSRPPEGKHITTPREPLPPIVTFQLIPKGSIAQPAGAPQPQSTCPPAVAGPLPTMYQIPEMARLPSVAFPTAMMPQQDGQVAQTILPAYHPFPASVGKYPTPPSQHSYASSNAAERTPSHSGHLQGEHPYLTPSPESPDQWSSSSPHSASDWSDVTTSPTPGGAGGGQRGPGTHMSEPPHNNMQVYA

[6] = target: Pro-neuregulin-1, membrane-bound isoform (Homo sapiens) (UniProt Q02297); assay: small molecules binding neuregulin-1 protein – biochemical, small-molecule microarray, fluorescence 635/667, psychiatric disease protein project, primary screen (AID 1075); settings: NRG1 binding, 635 nm fluorescence, higher = more signal;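 note: score combines 667 nm spot fluorescence with signal to noise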
[7] = test system: Neuregulin-1 EGF-like domain; assay: small molecules binding NRG1 EGF domain – biochemical, small-molecule microarray, 635 nm fluorescence, primary screen (AID 1081); settings: higher = more signal;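 note: binding of the protein to compounds printed on small-molecule microarray slides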
[8] = FRG1 expression reporter modulators in myotubes – cell-based, C2C12 myotubes, firefly/Renilla luciferase, luminescence, FRG1 inhibition for FSHD, primary screen (AID 1084); settings: FRG1 promoter luciferase, higher = more signal, called active from +8 up or from −8 down
[9] = small molecules captured by biotinylated probe aFST – biochemical, small-molecule microarray, fluorescence 635/667, stem cell growth factor project, primary screen (AID 1086); settings: higher = more signal;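 note: score merges 667 nm fluorescence with signal-to-noise of each printed compound spot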
[10] = binders of probe aHhip on microarray, primary screen, stem cell growth factor project, biochemical, small-molecule microarray, fluorescence 635/667 (AID 1087); settings: higher = more signal;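 note: score merges spot fluorescence at 667nm with spot signal to noise ratio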
[11] = test system: PRMT1 (protein arginine N-methyltransferase 1); assay: small molecules binding arginine methyltransferase PRMT1 – biochemical, small-molecule microarray, 635 nm fluorescence, primary screen (AID 1088); settings: higher = more signal;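 note: binding of Prmt1 protein to compounds spotted on small-molecule microarray slides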
[12] = growth effects on S. cerevisiae YJM789 – YJM789 clinical isolate, OD600, 24 h, basal, primary screen (AID 1089); settings: higher = more signal, called active from +8 up or from −8 down;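 note: growth of clinical yeast isolate S. cerevisiae YJM 789 seeded 1000 cells per well; test concentration not given here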
[13] = S. pombe growth modifiers, basal conditions – strain 972, OD600, 24 h, no modulator, primary screen (AID 1090);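 note: basal condition with compound alone and no growth modifier present; test concentration not given here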; settings: S. pombe 972 growth, higher = more signal, called active from +8 up or from −8 down
[14] = budding yeast growth modifiers under rapamycin – strain BY4716, OD600, 96 h, primary screen (AID 1091); note: test concentration not given here; settings: S. cerevisiae BY4716 + rapamycin, higher = more signal, called active from +8 up or from −8 down
[15] = target: Torsin-1A-interacting protein 2 (Homo sapiens) (UniProt Q8NFQ8); assay: small molecules binding lysate-expressed LULL1 – cell lysate, human LULL1 lysate, 635/667 nm fluorescence, primary screen (AID 1092); settings: small-molecule microarray, hLULL1 lysate binding, 635 nm fluorescence; higher = more signal;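 note: probe is lysate of COS7 cells overexpressing human LULL1; score merges per-feature 667 nm fluorescence with signal-to-noise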
[16] = optical density change of DRC41 E. coli – strain DRC41, OD650, 24 h, E. coli filamentation project, primary screen (AID 1093);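 note: MC1000 strain lacking acrAB efflux and sulA so SOS filamentation is blocked; test concentration not given here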; settings: E. coli DRC41 growth, higher = more signal, called active from +8 up or from −8 down
[17] = probe aLefty2 binding to arrayed compounds – biochemical, biotinylated probe, 635/667 nm fluorescence, primary screen (AID 1094); settings: small-molecule microarray, higher = more signal;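 note: score merges spot fluorescence near 667 nm with spot signal-to-noise ratio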
[18] = test system: Noggin (protein binding on small-molecule microarray); assay: small molecules binding Noggin protein – biochemical, 635/667 nm fluorescence, primary screen (AID 1095); settings: 635 nm fluorescence, higher = more signal;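 note: score merges 667 nm feature fluorescence with signal to noise over triplicate slides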
[19] = target: Neurogenic locus notch homolog protein 3 (Homo sapiens) (UniProt Q9UM47); assay: small molecules binding NOTCH3 protein – biochemical, 635/667 nm fluorescence, primary screen (AID 1096); settings: small-molecule microarray, 635 nm fluorescence, higher = more signal
Neurogenic locus notch homolog protein 3 (Homo sapiens), sequence (Q9UM47 whole entry, looked up): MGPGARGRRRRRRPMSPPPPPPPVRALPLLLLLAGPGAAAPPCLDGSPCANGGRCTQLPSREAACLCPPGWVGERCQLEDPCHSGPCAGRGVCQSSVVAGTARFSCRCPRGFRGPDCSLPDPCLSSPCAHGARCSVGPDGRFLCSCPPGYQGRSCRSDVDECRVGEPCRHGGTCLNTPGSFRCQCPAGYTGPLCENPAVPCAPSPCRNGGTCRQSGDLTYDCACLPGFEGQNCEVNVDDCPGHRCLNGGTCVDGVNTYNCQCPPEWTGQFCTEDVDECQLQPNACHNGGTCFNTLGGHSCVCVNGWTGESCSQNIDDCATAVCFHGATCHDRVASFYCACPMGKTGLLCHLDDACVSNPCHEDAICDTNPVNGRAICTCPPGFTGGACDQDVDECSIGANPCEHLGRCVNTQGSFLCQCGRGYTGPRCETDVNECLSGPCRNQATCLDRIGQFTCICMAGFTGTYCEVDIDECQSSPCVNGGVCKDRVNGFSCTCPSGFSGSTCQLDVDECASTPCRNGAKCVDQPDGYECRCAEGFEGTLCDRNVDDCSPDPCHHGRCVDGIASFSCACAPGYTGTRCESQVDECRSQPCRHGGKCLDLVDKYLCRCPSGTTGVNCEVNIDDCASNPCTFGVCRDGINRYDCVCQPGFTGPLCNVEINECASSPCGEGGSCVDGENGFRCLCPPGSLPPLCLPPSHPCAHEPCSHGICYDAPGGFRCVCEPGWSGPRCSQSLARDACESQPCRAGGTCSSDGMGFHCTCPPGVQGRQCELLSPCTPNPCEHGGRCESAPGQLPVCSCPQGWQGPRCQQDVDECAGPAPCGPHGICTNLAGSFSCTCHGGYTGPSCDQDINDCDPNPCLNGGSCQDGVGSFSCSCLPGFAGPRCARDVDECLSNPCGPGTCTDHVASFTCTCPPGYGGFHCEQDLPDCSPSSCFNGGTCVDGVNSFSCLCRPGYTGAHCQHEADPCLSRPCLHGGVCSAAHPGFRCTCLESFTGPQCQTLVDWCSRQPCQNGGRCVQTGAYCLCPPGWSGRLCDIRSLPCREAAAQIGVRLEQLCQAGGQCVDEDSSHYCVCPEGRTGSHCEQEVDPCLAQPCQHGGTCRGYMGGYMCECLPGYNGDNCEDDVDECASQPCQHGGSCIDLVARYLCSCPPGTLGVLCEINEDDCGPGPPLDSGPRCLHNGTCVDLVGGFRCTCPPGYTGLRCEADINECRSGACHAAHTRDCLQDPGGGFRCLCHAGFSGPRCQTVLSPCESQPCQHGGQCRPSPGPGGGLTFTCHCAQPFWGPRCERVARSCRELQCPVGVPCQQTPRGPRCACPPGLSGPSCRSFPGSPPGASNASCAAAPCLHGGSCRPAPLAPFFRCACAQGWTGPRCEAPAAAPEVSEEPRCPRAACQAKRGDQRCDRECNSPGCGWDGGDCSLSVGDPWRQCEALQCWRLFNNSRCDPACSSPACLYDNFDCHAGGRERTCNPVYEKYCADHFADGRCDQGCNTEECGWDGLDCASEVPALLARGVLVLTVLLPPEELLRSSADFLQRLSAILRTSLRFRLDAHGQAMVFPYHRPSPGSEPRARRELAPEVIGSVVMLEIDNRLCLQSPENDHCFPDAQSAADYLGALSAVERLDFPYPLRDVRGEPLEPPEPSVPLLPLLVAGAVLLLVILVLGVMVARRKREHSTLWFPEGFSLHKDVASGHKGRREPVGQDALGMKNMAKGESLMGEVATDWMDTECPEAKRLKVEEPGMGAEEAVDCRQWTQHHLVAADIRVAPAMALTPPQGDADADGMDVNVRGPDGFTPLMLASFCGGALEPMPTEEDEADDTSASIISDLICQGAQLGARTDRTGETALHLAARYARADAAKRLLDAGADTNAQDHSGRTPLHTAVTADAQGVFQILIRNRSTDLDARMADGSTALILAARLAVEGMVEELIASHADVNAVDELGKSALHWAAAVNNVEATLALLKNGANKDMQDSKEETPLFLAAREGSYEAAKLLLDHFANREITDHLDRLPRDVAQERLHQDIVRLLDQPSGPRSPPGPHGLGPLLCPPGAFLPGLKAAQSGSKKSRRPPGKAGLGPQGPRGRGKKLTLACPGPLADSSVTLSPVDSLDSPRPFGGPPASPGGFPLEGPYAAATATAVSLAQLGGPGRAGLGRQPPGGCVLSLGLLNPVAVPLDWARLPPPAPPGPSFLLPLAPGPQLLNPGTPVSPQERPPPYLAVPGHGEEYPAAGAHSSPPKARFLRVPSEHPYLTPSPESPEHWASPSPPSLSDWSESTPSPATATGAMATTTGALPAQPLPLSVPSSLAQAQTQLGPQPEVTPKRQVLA

[20] = probe aEGFR binding to arrayed compounds – biochemical, biotinylated probe, 635/667 nm fluorescence, primary screen (AID 1097); settings: small-molecule microarray, higher = more signal;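 note: probe is a biotinylated anti-EGFR antibody binding compounds printed on slides; score combines fluorescence near 667 nm and signal to noise of each spot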

SMILES | composite z-score [1] | composite z-score [2] | composite z-score [3] | composite z-score [4] | composite z-score [5] | composite z-score [6] | composite z-score [7] | z-score [8] | composite z-score [9] | composite z-score [10] | composite z-score [11] | z-score [12] | z-score [13] | z-score [14] | composite z-score [15] | z-score [16] | composite z-score [17] | composite z-score [18] | composite z-score [19] | composite z-score [20]
CCOC(=O)C=C1C[C@@H](c2cccc([N+](=O)[O-])c2)O[C@@H](c2cccc([N+](=O)[O-])c2)O1 | 0.654 | 0.178 | 0.429 | 0.432 | 1.59 | 0.962 | 0.896 | -2.17 (inactive) | 1.72 | -0.226 | 1.5 | 1.07 (inactive) | 1.8 (inactive) | 1.79 (inactive) | 2.29 | -0.239 (inactive) | 0.91 | 0.327 | 1.12 | 0.246
O=C1C[C@@](C(=O)NCC(F)(F)F)(c2ccc([N+](=O)[O-])cc2)[C@@H](c2ccc(CO)cc2I)N1CC12CC3CC(CC(C3)C1)C2 | -0.405 | -0.0271 | -0.106 | 0.121 | 0.729 | 1.01 | 1.23 | -2.99 (inactive) | 1.08 | -0.239 | 1.55 | -1.36 (inactive) | -0.301 (inactive) | 21.1 (active) | 2.73 | 0.548 (inactive) | -0.189 | 0.515 | 0.978 | -0.206
CC(C)(C)OC(=O)CC[C@]1(C(=O)N2CCOCC2)COC(c2ccc(OCCCO)cc2)=N1 | -0.77 | 0.667 | 0.0476 | 0.0767 | 0.498 | 1.6 | 1.32 | -0.462 (inactive) | 0.163 | -0.0275 | 0.786 | 1.04 (inactive) | 0.487 (inactive) | 0.911 (inactive) | 3.6 | 1.66 (inactive) | 0.0665 | -0.778 | -0.526 | 0.94
COc1ccc(C(=O)Nc2cccc(CN3C(=O)[C@]4(O[C@H](CC(=O)N(CCO)Cc5ccccc5)[C@@H]([Si](C)(C)c5ccc(OC)cc5)[C@@H]4C)c4ccccc43)c2)cc1 | -0.211 | 0.333 | -0.0695 | 0.792 | 0.784 | 0.61 | 0.958 | -1.07 (inactive) | -0.16 | 0.2 | 1.05 | 1.22 (inactive) | 0.706 (inactive) | 3.65 (inactive) | 1.69 | 0.854 (inactive) | 0.0553 | 0.701 | 0.255 | -0.0251
CC(CO)N1C(=O)[C@@H]2[C@H]3C(=O)OCC=C[C@H]3OC23C=CCN(c2ccc4ccccc4c2)C(=O)[C@@H]13 (stereo not given in full) | 0.865 | -1.47 | -0.149 | -0.451 | -1.19 | -1.2 | 0.632 | 0.621 (inactive) | -0.946 | -0.0994 | -0.534 | -0.112 (inactive) | -0.688 (inactive) | -0.128 (inactive) | -1.16 | -0.594 (inactive) | 0.111 | -1.89 | -1.4 | -0.301
CC(C)(C)OC(=O)N1[C@@H](C=C(Br)Br)COC1(C)C | -0.195 | -0.0287 | 0.0014 | 0.348 | 0.519 | -0.0961 | 0.286 | -1.42 (inactive) | 0.125 | 0.0302 | 0.656 | -2.93 (inactive) | -6.61 (inactive) | -1.27 (inactive) | 0.546 | 1.74 (inactive) | -0.0815 | 0.462 | 0.668 | -0.0954
COC(=O)[C@@]1(Cc2ccccc2)[C@H]2c3cc(C(=O)N(C)C)n(Cc4ccc(Cl)c(C(F)(F)F)c4)c3C[C@H]2CN1C(=O)c1ccccc1 | 0.0539 | 0.277 | 0.372 | 1.09 | 1.61 | 1.35 | 1.18 | -3.33 (inactive) | 1.51 | 0.26 | 0.813 | 1.01 (inactive) | 1.45 (inactive) | 3.56 (inactive) | 2.74 | -1.12 (inactive) | 0.146 | 1.59 | 1.01 | 0.0926
O=C(CS)NCCCCCCNC(=O)[C@H]1C[C@H]2C(=O)NCC(=O)N2[C@H]1c1cccc(OCCO)c1 | -0.0511 | 0.0436 | -0.0488 | 0.22 | 0.166 | 1.36 | 1.36 | 0.525 (inactive) | 0.0909 | 0.0024 | 0.863 | -0.573 (inactive) | -0.372 (inactive) | 0.585 (inactive) | 2.47 | 1.25 (inactive) | 0.0657 | 0.6 | 0.471 | -0.0612
COc1ccc(C(=O)Nc2ccc(CN3C(=O)[C@@]4(O[C@@H](CC(=O)N(CCO)Cc5ccccc5)[C@H]([Si](C)(C)c5ccc(OC)cc5)[C@H]4C)c4ccccc43)cc2)cc1 | -0.0679 | 0.378 | -0.135 | 0.086 | -0.769 | 0.984 | 0.921 | -2.13 (inactive) | -0.263 | -0.0074 | 0.783 | -0.884 (inactive) | -0.504 (inactive) | 1.94 (inactive) | 1.5 | 1.68 (inactive) | -0.116 | 1.55 | 0.217 | 0.0326
C=CCNC(=O)[C@H]1[C@@H]2C(=O)O[C@@H](c3ccccc3)[C@@H](c3ccccc3)N2[C@@H](c2ccc(O)cc2)[C@]12C(=O)Nc1ccccc12 | 0.318 | 0.111 | -0.0628 | -0.519 | -1.15 | 0.992 | 1.09 | -2.15 (inactive) | -0.228 | 0.0749 | 1.05 | 1.14 (inactive) | 0.118 (inactive) | 1.37 (inactive) | 2.75 | 1.68 (inactive) | -0.193 | -0.0122 | -0.537 | -0.177
